The text below walks through data of PubChem BioAssay AID1979 (Broad Institute, 2009).

Screen size: about 300,000 compounds; about 1,700 (0.57%) were called active. Inconclusive results (about 2%) are left out. Shown is part of a subset that was picked to be rich in actives. A number with no mark means an inactive call.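 Rule for the calls: active = growth inhibition above about 58% in most replicates (limit read from the data, passing the limit was not always enough); inconclusive = exactly half the replicates above a set limit; inactive = most replicates below a set limit.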

The experiment is described as follows: Candida growth reduction under fluconazole – CaCi-2 strain, Alamar Blue fluorescence, primary screen (AID 1979).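 Note: all wells also contain fluconazole at 8 µg/ml as a sub-toxic cotreatment; 0% = median of DMSO wells and 100% = median of geldanamycin control wells.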 As to conditions: C. albicans CaCi-2 (fluconazole-resistant clinical isolate) + fluconazole, 48 h, hits give high values, concentration not given here. On the technique in general: Alamar Blue is a resazurin reagent that responds to reducing activity.
Consider `CC12CCC(C(=O)N(NC(=O)c3ccccc3O)C1=O)C2(C)C` (stereo not given), for which the growth inhibition is 107% (active).

Consider `C/[N+]([O-])=C\c1ccc([N+](=O)[O-])o1`, for which the growth inhibition is 110% (active).

Take `CCCn1c(C)cc(/C=C(\C#N)C(=O)OCC(=O)N(C)c2c(N)n(Cc3ccccc3)c(=O)[nH]c2=O)c1C`: the growth inhibition was -1.38%.

Take `Cc1nnc(N/N=C/C2CC=CCC2)[nH]c1=O` (stereo not given): the growth inhibition was -10.8%.

For the compound `COc1ccc(S(=O)(=O)NCc2cccnc2)cc1NC(=O)c1ccc(C)cc1`, the growth inhibition was -3.27%.

In the case of `CN(CC(=O)Nc1cccc(F)c1)C(=O)C1=COCCO1`, the growth inhibition is -19.9%.

On to `CC(=O)c1sc(N)nc1C`, for which the growth inhibition was -4.24%.

Take `O=C(CCc1ccccc1)NNC(=O)c1ccc(Br)cc1`: the growth inhibition is 5.83%.

On to `O=C(NCc1ccccc1)C1=C[C@@H](c2ccccc2)C[C@@H](OCCCCO)O1`, for which the growth inhibition is -5.03%.

`Cc1cccc(NC(=O)COC(=O)CCc2ccccc2)c1C`: the growth inhibition was 0.193%.

In the case of `Cc1cccc(C2c3[nH]c4ccccc4c3CCN2C(=O)c2cc(-c3cccn3C)n[nH]2)n1` (stereo not given), the growth inhibition is 79.7% (active).

Take `COc1ccc(CCNc2cc(N3CCN(C(=O)c4ccccc4OC)CC3)ccc2[N+](=O)[O-])cc1OC`: the growth inhibition was -7.13%.

Take `CCOC(=O)c1c(NC(=O)CN2C(=O)NC3(CCC(C)CC3)C2=O)sc(C)c1CC` (stereo not given): the growth inhibition was -6.28%.

As for `CC(=O)Nc1ccc(NC(=O)CSc2nnnn2C2CCCCC2)cc1`, the growth inhibition was -2.4%.

Consider `OCCCNc1nc(-c2ccccc2)c2cc(Cl)ccc2n1`, for which the growth inhibition is 14.2%.

Regarding `COc1ccccc1/C=N\Nc1cc(C)nc(-n2nc(C)cc2C)n1`, the growth inhibition is 2.71%.

With `Cc1oc2c(F)c(F)c(F)c(F)c2c1S(=O)(=O)Nc1cccc(C(F)(F)F)c1`, the growth inhibition is 84.7% (active).

On to `O=C1N[C@@H](Cc2ccccc2)C(=O)N2[C@H]1C[C@]1(Br)c3ccccc3N(S(=O)(=O)c3ccccc3)[C@H]21`, for which the growth inhibition is 4.33%.

With `O=C(NN1C(=O)C2C(C1=O)C1C=CC2C12CC2)c1ccccc1Cl` (stereo not given), the growth inhibition was 3.48%.

As for `CCc1nnc(NC(=O)CSc2nc(SC)ns2)s1`, the growth inhibition is 81.2% (active).

As for `O=C(NNC(=O)c1ccc(Cl)cc1Cl)c1cccs1`, the growth inhibition is -3.73%.

Regarding `Cc1ccc(N/N=C2\COC(C)(C)CC2=O)cc1`, the growth inhibition is 101% (active).

As to `Nc1cc(N)nc(SCc2cccc(F)c2)n1`, the growth inhibition was 93.5% (active).

In the case of `Oc1c(Cl)cc(Cl)c(Cl)c1Cc1c(O)c(Cl)cc(Cl)c1Cl`, the growth inhibition was 110% (active).

`COc1cccc(/C=N/Nc2cc(C)nc(-c3ccccc3O)n2)c1O`: the growth inhibition is 112% (active).

For the compound `O=C(CC(NCCN1CCOCC1)C(=O)O)Nc1cccc(Cl)c1` (stereo not given), the growth inhibition is 90.7% (active).

As for `Cc1ccc(-n2nc3ccc(NC(=O)/C=C/c4ccco4)cc3n2)cc1C`, the growth inhibition is 20%.

With `N#Cc1cccc(OC(=O)c2ccc3c(=O)n4c(nc3c2)CCC4)c1`, the growth inhibition is 6.7%.

Consider `Cc1ccc(/C=N/NC(=O)C2=NNC(c3ccccc3)(c3ccccc3)C2)c(O)c1`, for which the growth inhibition is 102% (active).

Turning to `COc1ccc(C(=O)C2CCCN(Cc3ccc4nonc4c3)C2)c(C)c1` (stereo not given), the growth inhibition is 3.47%.

Take `Cc1ccc(S(=O)(=O)N2CCN(C(=O)Cc3sc(C)nc3-c3ccc(F)cc3)CC2)c(C)c1`: the growth inhibition is -1.25%.

Turning to `O=C(OCCN1C(=O)c2ccccc2C1=O)Oc1ccccc1`, the growth inhibition is 4.11%.

Consider `CC(=O)Nc1ccc(NC(=O)COc2ncnc3ccccc23)cc1`, for which the growth inhibition is -12.4%.

For `Cc1cc(C(=O)NNC(=S)NC(C)c2ccccc2)cs1` (stereo not given), the growth inhibition was 12.8%.

For the compound `CCOc1ccc(-n2c(O)c(/C=N/c3ccnn3Cc3ccncc3)c3ccccc3c2=O)cc1`, the growth inhibition is 15.4%.

On to `Cc1cc(Cl)ccc1NNC(=O)c1snnc1C`, for which the growth inhibition is 85.6% (active).

`C=CCn1c(COc2ccc(F)cc2)nnc1SCC(=O)Nc1cccc(S(N)(=O)=O)c1`: the growth inhibition is 94.6% (active).

As to `O=C(O)C(c1ccccc1)N1C(=O)/C(=C\c2ccc(-c3cccc(Cl)c3)o2)SC1=S` (stereo not given), the growth inhibition was 37.9%.

Consider `COc1ccc(C(=O)NC(=S)NNC(=O)c2c(-c3ccccc3)noc2C)cc1`, for which the growth inhibition was 32.7%.

In the case of `CCc1ccc2nc3sc(C(=O)Nc4nnc(CC)s4)c(N)c3cc2c1`, the growth inhibition was 44%.

In the case of `Oc1c(CN2CCN(c3ccc(F)cc3)CC2)cc(Cl)c2cccnc12`, the growth inhibition was 112% (active).

As for `O=C(N/N=C/c1ccc(O)c2ccccc12)c1cccnc1`, the growth inhibition is 11.5%.

`CCN1CCN(C(c2cccnc2)c2cc(Cl)c3cccnc3c2O)CC1` (stereo not given): the growth inhibition is 101% (active).

`CC1CC2=C(CC1/C=N/NC(N)=S)C(C)(C)CCC2` (stereo not given): the growth inhibition was 26.2%.

On to `Cc1ccc(C(=O)NCCNC(=O)c2ccccc2)cc1`, for which the growth inhibition was 5.77%.

In the case of `Cc1ccn2c(=O)nc(SCC(=O)NCc3ccc4c(c3)OCO4)nc2c1`, the growth inhibition is 1.59%.

Regarding `COc1ccccc1-n1ccnc(SCC(=O)NC2CCCCC2)c1=O`, the growth inhibition is -2.58%.

For `COc1cc(/C=C/C(=O)O)cc(S(=O)(=O)Nc2ccccc2C(=O)NCCc2ccccc2)c1OC`, the growth inhibition is -0.0595%.

`Cc1nc2ccccn2c(=O)c1NC(=O)c1cccs1`: the growth inhibition was 0.647%.

Take `Cc1ccc(S(=O)(=O)NC(C)C(=O)NCc2ccc(Cl)cc2)cc1` (stereo not given): the growth inhibition was -3.28%.

`COc1ccc2oc(C(=O)OCC(=O)N(CC(C)C)c3c(N)n(Cc4ccccc4)c(=O)[nH]c3=O)c(C)c2c1`: the growth inhibition is 5.5%.

In the case of `O=C(O)c1ccc(S(=O)(=O)N2CCC(Cc3ccccc3)CC2)cc1`, the growth inhibition was -2.12%.

As to `Cc1ccc(C(=O)Nc2c(C#N)c(C)c(C)n2Cc2ccccc2)cc1`, the growth inhibition is -7.7%.

Turning to `Cc1cc(NC(=O)CCS(=O)(=O)c2ccc(F)cc2)no1`, the growth inhibition is -4.39%.

Consider `COc1cccc(NC(=O)CN(C)C(=O)CSC(=S)N2CCCC2)c1`, for which the growth inhibition was -3.71%.

As to `OC(CNCC1CCCO1)Cn1c2ccc(Br)cc2c2cc(Br)ccc21` (stereo not given), the growth inhibition is 101% (active).

As to `O=C1c2ccccc2NC(c2ccc(-c3cccc(Cl)c3)o2)N1O` (stereo not given), the growth inhibition was 96.8% (active).

For the compound `COc1cc(/C=C(\C#N)c2nc3c(s2)CC(C)CC3)ccc1O` (stereo not given), the growth inhibition was 43.5%.

For `Cc1ccc(C)c(NC(=S)NNC(=O)c2csc(C)c2)c1`, the growth inhibition is 82.7% (active).

For `O=C(Nc1nnc(-c2ccccc2)o1)c1cc(-c2cccs2)nc2ccccc12`, the growth inhibition was 89.3% (active).

Turning to `Cc1nnsc1C(=O)N/N=C/c1ccccc1Cl`, the growth inhibition was -6.46%.

For `CC1CN(S(=O)(=O)c2ccccc2)C(C)CN1S(=O)(=O)c1ccccc1` (stereo not given), the growth inhibition is 3.32%.

With `COc1ccc2cc(S(=O)(=O)Nc3ccccn3)ccc2c1`, the growth inhibition was -0.283%.

As for `Cc1c(C(=O)NC(C)C2CC3CCC2C3)cccc1[N+](=O)[O-]` (stereo not given), the growth inhibition is -2.33%.

On to `COc1cc(OC)cc(-c2nnc(SCC(=O)Nc3ccc(C(=O)O)cc3)s2)c1`, for which the growth inhibition was -1.63%.

`COCCNC(=O)C1CCN(S(=O)(=O)c2ccc3c(c2)OCCO3)CC1`: the growth inhibition was 0.395%.

On to `CC(C)c1cc(CN2CCOCC2)cc(C(C)C)c1O`, for which the growth inhibition is 5.31%.

`CCN1C(=O)[C@H]2[C@@H](c3ccc(-c4ccc(OC)cc4)cc3)N[C@@](Cc3ccccc3)(C(=O)OC)[C@H]2C1=O`: the growth inhibition was 3.17%.

As to `O=C(COc1ccc2c3c(c(=O)oc2c1)CCC3)NC1CCCCC1`, the growth inhibition is 13.6%.

As to `COc1ccc(C(=O)NNC(=S)NC(=O)c2ccccc2[N+](=O)[O-])cc1`, the growth inhibition is 5.98%.

For `OC(COCCC12CC3CC(CC(C3)C1)C2)CN1CCCCC1` (stereo not given), the growth inhibition was 8.32%.

In the case of `Cc1sc2ncnc(N3CCC(C(=O)NNC(=O)c4ccc(F)cc4)CC3)c2c1C`, the growth inhibition was 11%.

With `NC(=O)C1CCN(C(=O)COc2ccc3c4c(c(=O)oc3c2)CCC4)CC1`, the growth inhibition is -1.66%.

As for `O=S(=O)(c1ccccc1)N1CCc2ccccc21`, the growth inhibition was -2.11%.

Turning to `COc1ccccc1NC(=O)COC(=O)c1ccccc1SCC(=O)N1CCCC1`, the growth inhibition was 4.29%.

On to `CCOC(=O)N1CCN(C(c2cccnc2)c2ccc3cccnc3c2O)CC1` (stereo not given), for which the growth inhibition is -9.67%.

Take `CCNS(=O)(=O)c1ccc(NC(=O)Nc2cccc(C(F)(F)F)c2)cc1`: the growth inhibition was -8.1%.

In the case of `Cc1cc(C(=O)OC(C)C(=O)NC2CCCCC2C)c(C)o1` (stereo not given), the growth inhibition is -4.31%.

Turning to `COCCOC(=O)C1=C(C)NC(=O)NC1c1cc2c(cc1Br)OCO2` (stereo not given), the growth inhibition is -1.28%.

`O=C(NCC(=O)N(CC1CCCO1)C(C(=O)NC1CCCCC1)c1ccccc1)c1ccco1` (stereo not given): the growth inhibition was 103% (active).

Regarding `COc1ccc(-c2cc(=O)oc3cc(OC(C)C(=O)NCC4CCC(C(=O)O)CC4)ccc23)cc1` (stereo not given), the growth inhibition was -4.33%.

For the compound `Cc1ccc(OCCC(=O)OCC(=O)N2c3ccccc3NC(=O)C2(C)C)cc1`, the growth inhibition was -5.48%.

As for `CC1COc2ccccc2N1C(=O)c1ccc(F)cc1` (stereo not given), the growth inhibition was -3.04%.

For the compound `Cc1ccc(NC(=O)c2cnc(SCC(=O)NCC3CCCO3)n(C)c2=O)cc1` (stereo not given), the growth inhibition is -0.731%.

For the compound `COC(=O)c1cc(-c2cccs2)nc2ccccc12`, the growth inhibition was -7.15%.

With `CC(=O)N1CCN(C(=O)c2cc(-c3ccc(Cl)s3)nc3ccccc23)CC1`, the growth inhibition is 11.4%.

Take `CCOC(=O)c1c(-c2ccccc2)oc2ccc(OCC(N)=O)cc12`: the growth inhibition is 1.32%.

Regarding `Cc1ccc(Nc2c3c(nc4ccccc24)CCC3)cc1`, the growth inhibition was 70.5%.

For the compound `Cc1ccc(CSCC(=O)N(C)CC(=O)Nc2cccc(F)c2)cc1`, the growth inhibition is -6.82%.

Take `CCCN1CCn2c3c(c4cc(Br)ccc42)CCCC31` (stereo not given): the growth inhibition was -13.4%.
